PubChem BioAssay (NCATS)
Records with an inconclusive call do not appear. The source made the active and inactive calls. The call rests on the fitted dose curve; in most records, active means well fitted inhibition curve with a large enough effect in the signal ratio, with a control signal flat (not every such curve was filed as active); inconclusive means small, poorly fitted or top-dose-only effect, or effect the other way, or a change in a side signal; inactive means flat fitted curve, though single readings scatter; the % refers to the signal ratio.

The compounds below were run against Glucocorticoid receptor (Homo sapiens) (UniProt P04150) (assay: qHTS assay for small molecule antagonists of glucocorticoid receptor signaling (AID 588533)). Details: HeLa MMTV-bla, GRE beta-lactamase ratio, antagonist mode, 18 h; series mostly up to 76.8 µM; activity change, negative = inhibition: at the top concentration.
Glucocorticoid receptor (Homo sapiens), sequence (P04150 whole entry, looked up): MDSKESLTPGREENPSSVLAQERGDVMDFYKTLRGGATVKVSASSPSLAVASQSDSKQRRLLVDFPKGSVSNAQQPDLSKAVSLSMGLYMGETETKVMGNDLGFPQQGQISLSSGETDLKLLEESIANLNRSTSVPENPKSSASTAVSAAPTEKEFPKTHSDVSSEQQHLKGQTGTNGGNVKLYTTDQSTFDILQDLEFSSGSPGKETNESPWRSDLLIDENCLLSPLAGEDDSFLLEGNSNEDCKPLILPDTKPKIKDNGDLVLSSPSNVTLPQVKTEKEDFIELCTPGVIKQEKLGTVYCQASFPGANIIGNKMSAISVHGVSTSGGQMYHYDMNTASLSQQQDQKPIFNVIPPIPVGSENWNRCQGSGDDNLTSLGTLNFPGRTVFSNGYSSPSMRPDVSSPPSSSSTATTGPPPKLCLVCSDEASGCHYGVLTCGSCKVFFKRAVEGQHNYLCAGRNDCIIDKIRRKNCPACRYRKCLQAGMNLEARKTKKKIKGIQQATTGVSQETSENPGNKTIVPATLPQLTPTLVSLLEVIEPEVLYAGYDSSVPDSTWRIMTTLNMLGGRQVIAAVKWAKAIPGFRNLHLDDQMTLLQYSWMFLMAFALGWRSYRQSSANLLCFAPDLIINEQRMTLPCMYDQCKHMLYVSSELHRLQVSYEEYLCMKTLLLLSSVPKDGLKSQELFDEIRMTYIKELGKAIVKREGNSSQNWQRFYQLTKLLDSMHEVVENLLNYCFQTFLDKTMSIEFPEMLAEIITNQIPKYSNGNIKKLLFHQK
Source text: NIH Chemical Genomics Center [NCGC] U.S. Environmental Protection Agency [EPA] National Institutes of Environmental Health Sciences [NIEHS] National Toxicology Program [NTP] NCGC Assay Overview The Glucocorticoid receptor (GR), a nuclear receptor subfamily member and its natural ligands includes […] etc. The GR is a validated drug target for inflammation. GR ligands such as dexamethasone are clinically available as anti-inflammatory drugs. Glucocorticoids implicate a role in carbohydrate, protein and lipid metabolisms and programmed cell death. They are also a component of many chemotherapy regimens for the treatment of leukemias, lymphomas, and myelomas because of their role in the induction of apoptosis.
NCGC Assay Protocol Summary Using a beta-lactamase reporter-gene under control of glucocorticoid response element (GRE), a cell-based assay [CellSensor MMTV-bla HeLa cell line assay developed by Invitrogen] was used to measure GR ligands signaling. CellSensor MMTV-bla HeLa cells were used with assay medium containing 1% charcoal/dextran treated FBS, 0.1 mM NEAA, 1 mM sodium pyruvate and 25mM HEPES. The assay was performed in clear bottom black Greiner 1536-well plates. Library compounds were measured for their ability to inhibit the reporter gene activity. Compounds were screened in a titration series in 1536-well format. […] Data was normalized relative to Dexamethasone control (2 nM, 100%), and DMSO only wells (basal, 0%). Concentration-response titration points for each compound were fitted to the Hill equation yielding concentrations of half-maximal inhibition (IC50) and maximal response (efficacy) values. qHTS protocol for GR beta-lactamase assay in antagonist mode [Step] [Parameter] [Value] [Description] 1. Reagent; 5 uL; 1500 cells/well 2. Incubation; 37 C for 3-5 hrs 3. Compounds; 23 nL; 0.59 nM to 92 uM 4. […] Agonist (Stimulator); 1uL; Dexamethasone at 2 nM (final) concentration 6. Incubation; 37 C for 18 hrs 7. Detection reagent; 1 uL of CCF4-dye 8. Incubation; RT for 2 hrs 9. Detection; Fluorescence; Envision plate reader
On the % scale 0 is the no-effect control and ±100 the full control effect.

Structure (SMILES) | activity change, negative = inhibition | outcome
O=CNc1ccccc1 | 4.57% (inactive) | –
Nc1cc(Cl)c(N)c(Cl)c1 | – | inactive
CCC(C)=O | 22.9% (inactive) | –
CC(O)COC(C)(C)C (stereo not given) | -4.61% (inactive) | –
Cc1cc([N+](=O)[O-])ccc1N | 9.55% (inactive) | –
Cc1c(C(=O)O)cccc1[N+](=O)[O-] | 12.4% (inactive) | –
OC1CCCC1 | -5.84% (inactive) | –
Cc1c(N)cccc1N | 0.147% (inactive) | –
O=C(O)CCSSCCC(=O)O | 6.62% (inactive) | –
O=C(O[C@@H](C(=O)O)[C@@H](OC(=O)c1ccccc1)C(=O)O)c1ccccc1 | -2.88% (inactive) | –
COc1ccc(N=[N+]([O-])c2ccc(OC)cc2)cc1 | 29.5% (inactive) | –
CCCCCCC(=O)O | -1.06% (inactive) | –
O=C(O)c1ccc(CO)o1 | 5.52% (inactive) | –
ICCc1ccccc1 | -25.9% (inactive) | –
CN(C)CCCCl | -7.65% (inactive) | –
Nc1cc(Cl)c([N+](=O)[O-])cc1O | 23.5% (inactive) | –
O=C(O)c1ccccc1C(=O)O | 0.932% (inactive) | –
CC(C)(C)c1ccc(OCC2CO2)cc1 (stereo not given) | 22.6% (inactive) | –
O=C(O)c1cccc(Cl)c1Cl | 6.97% (inactive) | –
CC(=C/C=C/C(C)=C/C=C/C=C(C)/C=C/C=C(C)/C=C/C(=O)O)/C=C/C(=O)O | 21.9% (inactive) | –

Structure (SMILES) | activity change, negative = inhibition | outcome
CCOC(=O)C(C)C(C)=O (stereo not given) | -3.88% (inactive) | –
CC(O)CC(C)O (stereo not given) | -22.2% (inactive) | –
O=C(O)c1ccc(C(=O)O)cc1 | – | inactive
O=Cc1c(Cl)cccc1Cl | 0.781% (inactive) | –
O=[N+]([O-])c1cc(C(F)(F)F)ccc1Cl | -8.24% (inactive) | –
COC(=O)CCC(=O)OC | 1.3% (inactive) | –
Cc1cc(C)cc(O)c1 | -17.4% (inactive) | –
C/C=C1\CC2C=CC1C2 (stereo not given) | -16.5% (inactive) | –
Nc1cccc(O)c1 | -21.6% (inactive) | –
Cc1ccco1 | 8.83% (inactive) | –
C1CCC2OC2C1 (stereo not given) | -4.73% (inactive) | –
C=CCCCCCC | 12.6% (inactive) | –
Nc1cccc(S(=O)(=O)O)c1 | -8.66% (inactive) | –
C[C@@H]1O[C@@H](O[C@@H]2[C@@H](O)[C@H](OCCc3ccc(O)c(O)c3)O[C@H](CO[C@@H]3O[C@H](CO)[C@@H](O)[C@H](O)[C@H]3O)[C@H]2OC(=O)/C=C/c2ccc(O)c(O)c2)[C@H](O)[C@H](O)[C@H]1O | -5.79% (inactive) | –
Cc1cccc([N+](=O)[O-])c1C(=O)O | 8.87% (inactive) | –
NC(N)=S | -0.968% (inactive) | –
CC(C)N(C)C | -26.6% (inactive) | –
CCC(C)O (stereo not given) | 7.71% (inactive) | –
CC(C)(C)OC=O | -0.203% (inactive) | –
CCCC=O | 9.2% (inactive) | –
